# Compound activity from PubChem.
# CYP2C19 act: human CYP2C19 activators, primary screen, biochemical, luminescence. recombinant CYP2C19, luciferin-H EGE luminescence; hits give high values; 0 = fully inhibited enzyme, 1 = untreated enzyme. activation factor at 5 µM. Cytochrome P450 2C19 (Homo sapiens), P33261. 96,000 tested, under 10 active;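 active = activation factor of at least 2 at 5 µM in the primary screen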;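 note: 0 = wells with 2.5 mM tranylcypromine and 1 = vehicle-only wells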
# Target sequence (P33261 whole entry, looked up): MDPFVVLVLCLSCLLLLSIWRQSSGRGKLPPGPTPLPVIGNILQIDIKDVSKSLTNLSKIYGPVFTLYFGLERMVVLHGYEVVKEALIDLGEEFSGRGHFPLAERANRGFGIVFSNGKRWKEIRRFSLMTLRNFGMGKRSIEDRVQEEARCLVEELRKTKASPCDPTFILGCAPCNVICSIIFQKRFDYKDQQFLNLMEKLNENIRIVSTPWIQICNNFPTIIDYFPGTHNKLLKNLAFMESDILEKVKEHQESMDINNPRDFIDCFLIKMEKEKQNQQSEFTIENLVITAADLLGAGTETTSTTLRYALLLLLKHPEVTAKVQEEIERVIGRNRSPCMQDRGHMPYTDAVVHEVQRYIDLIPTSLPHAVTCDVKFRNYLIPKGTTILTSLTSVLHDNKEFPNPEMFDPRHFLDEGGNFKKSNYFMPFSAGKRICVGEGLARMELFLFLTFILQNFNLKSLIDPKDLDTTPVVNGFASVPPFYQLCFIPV
# PLAP activator: PLAP enzyme activators, biochemical, luminescence, HTS | AID 696, 2007 | purified PLAP enzyme, luminescent substrate read-out; hits give high values | 1.2% of 96,000 active | Alkaline phosphatase, placental type (Homo sapiens), P05187 | activation fold at 20 µM; in the data active = activation fold above about 2
# CYP2C19 inhib: blockers of cytochrome P450 2C19 activity – biochemical, luminescence, ADME assay, primary screen; P33261; CYP2C19 Supersomes, luciferin-H EGE luminescence, 30 min; inhibition, % at 5 µM; 21% of 96,000 active; AID 778, 2007;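 active = CYP2C19 inhibition above a set limit at 5 µM in the primary screen, cut at about 50% in these data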;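 note: plate controls were negative control wells for no effect and 2.5 mM tranylcypromine positive control for full effect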
# CYP2C9 inhib: blockers of cytochrome P450 2C9 activity – biochemical, luminescence, ADME assay, primary screen. 20% of 96,000 active. CYP2C9 Supersomes, luciferin-H conversion. inhibition, % at 5 µM. P11712;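 active = blocking of liver enzyme CYP2C9 beyond about 50% at 5 µM, limit read from the data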
# CYP2C9 activ: human CYP2C9 activators, primary screen, biochemical, luminescence. recombinant CYP2C9, luciferin-H conversion; hits give high values; factor 1 = untreated enzyme, 0 = blocked. activation factor at 5 µM. 1.4% of 96,000 active;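 active = activation factor of 2 or more for CYP2C9 at a 5 µM dose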;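 note: 0 = sulfaphenazole-blocked wells and 1 = vehicle-only wells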
# Numbers without * were called inactive. Rows were chosen to be rich in hits. Some 31% of all compounds tested hit in one or more screens of this group.
SMILES,CYP2C19 act,PLAP activator,CYP2C19 inhib,CYP2C9 inhib,CYP2C9 activ
CCOC(=O)c1ccccc1NC(=O)CN(c1ccccc1)S(=O)(=O)N(C)C,0.1,0.9,86*,94*,0.1
COC(=O)c1sccc1-n1cccc1C(=O)N1CCOCC1,0.6,0.9,41,11,0.9
COC(=O)C(NC(=O)c1ccc(Cl)cc1)(Nc1nc(C)cs1)C(F)(F)F (centres undefined),0.3,1,74*,17,0.8
Cc1ccc2[nH]c3c(c2c1)CCC3=O,0.9,1,14,23,0.8
COc1ccc(/C(N)=N/OC(=O)c2cccc([N+](=O)[O-])c2)cc1,1.1,1,-9,-6,1.1
S=C(NCc1ccccn1)Nc1cccc(Cl)c1,0.4,0.9,57*,-12,1.1
O=C(CSCc1ccc(Cl)cc1)Nc1cccc(C(=O)Nc2ccccc2C(=O)O)c1,0.7,1.3,34,98*,0
CCOP(=O)(c1ccc(N(C)C)cc1)C(O)c1c(Cl)cccc1Cl (centres undefined),0.4,1.3,65*,59*,0.4
CCCCNC(=O)c1ccc(CS(=O)(=O)c2ccc(OC)cc2)o1,0.9,0.9,11,-1,1
CCn1c(SCC(=O)NCc2ccco2)nnc1C(C)C,0.9,1.3,11,-27,1.3
Oc1ccc(C(c2nnnn2C2CCCC2)N2CCc3ccccc3C2)cc1 (centres undefined),0.1,1.2,94*,81*,0.2
O=C(CSc1ncnc2c1cnn2-c1ccccc1)Nc1ccc2c(c1)OCO2,0.7,0.7,28,63*,0.4
O=C(COC(=O)[C@H](Cc1ccccc1)NS(=O)(=O)c1ccccc1F)NC1CCCCC1,0.8,1.6,17,46,0.5
CCN(CC)CCN1C(=O)C(O)=C(C(C)=O)C1c1ccccc1 (centres undefined),1,1.1,2,-2,1
CCOC(=O)C1=C(CNCc2ccccc2Cl)NC(=O)NC1c1ccc2c(c1)OCO2 (centres undefined),0.7,0.9,28,26,0.7
COc1cc(OC)cc(C(=O)Nc2ccccc2C(=O)N2CCCC2)c1,1,1.2,3,-5,1.1
COc1cc(NC(=O)CN(c2ccc(C)cc2)S(=O)(=O)c2c(C)nn(C)c2C)cc(OC)c1,0.3,1.5,66*,54*,0.5
Cc1cccc(N2CCN(S(=O)(=O)c3cnc[nH]3)CC2)c1C,0,1.8,98*,97*,0
CC1=C(C(=O)OCC2CCCO2)C(c2ccc(C)o2)C2=C(CC(c3ccc(F)cc3)CC2=O)N1 (centres undefined),0.8,1.3,16,19,0.8
CCC1=Nc2cc(C(=O)NCCCOC(C)C)ccc2Sc2ccccc21,0.3,1.9,72*,60*,0.4
C/C(Cn1nc([N+](=O)[O-])cc1C)=N\NC(=O)c1cccc(Br)c1,0.4,1.3,59*,8,0.9
Cc1ccnc(NC(=O)C2CCCN(S(=O)(=O)c3cnc[nH]3)C2)c1 (centres undefined),0.6,1,44,58*,0.4
CC(=O)c1sc(NC(=O)c2ccccc2F)nc1C,0.7,1.1,33,-7,1.1
COC(=O)c1ccccc1NC(=O)c1ccc(COc2ccc3c(c2)CCC3)cc1,1,0.9,-2,-8,1.1
CSc1oc(-c2ccccc2)nc1S(=O)(=O)c1ccc(C)cc1,0.9,0.9,8,-9,1.1
SMILES,CYP2C19 act,PLAP activator,CYP2C19 inhib,CYP2C9 inhib,CYP2C9 activ
CCOC(=O)CCc1c(C)nc2cc(C3CCCN(C(=O)OC(C)(C)C)C3)[nH]n2c1=O (centres undefined),1,1.6,-2,20,0.8
Cc1cccc(-n2nnc(C(=O)Nc3ccc(F)cc3)c2N)c1,1.1,1,-6,-166,2.7*
CCCCn1c(NC(C)=O)c(C#N)c2nc3ccccc3nc21,0.9,1.1,11,14,0.9
CCOC(=O)C1CCCN(S(=O)(=O)c2ccc(Br)c(OC)c2)C1 (centres undefined),0.3,1.4,71*,27,0.7
Cc1ccc(CSCCNC(=O)CCSc2ccccc2)cc1,0.7,0.8,26,65*,0.3
Cc1cc(=S)cc(C)n1CCCn1ccnc1,1.1,0.9,-8,2,1
O=C(Nc1ccccc1C(=O)OC1CCOC1=O)c1ccco1 (centres undefined),1,0.9,0,12,0.9
Cn1c(SCc2ccccc2)nnc1-c1c[nH]c2ccccc12,0.5,0.9,49,44,0.6
O=C(CSc1nc(-c2ccccc2)cs1)NCc1ccco1,0.7,0.9,34,13,0.9
COC(=O)c1cccc(NC(=O)CSc2ncn[nH]2)c1,0.4,1,57*,27,0.7
CCCc1cc(=O)[nH]c(/N=C(/NC(=O)C(C)N2C(=O)c3ccccc3C2=O)Nc2ccccc2)n1 (centres undefined),1,0.9,1,62*,0.4
O=C(CCC1=NS(=O)(=O)c2ccccc2N1)NC1CCCCCCC1,0.7,1,27,22,0.8
O=C(CSc1cn(CCNC(=O)c2cccs2)c2ccccc12)NCC1CCCO1 (centres undefined),0.7,1.1,34,81*,0.2
COc1ccc(C(=O)N(CC2CCCO2)C(C(=O)NC2CCCC2)c2ccc(C)cc2)cc1OC (centres undefined),1,1.5,-2,24,0.8
CCOc1ccc(C(=O)N2CCN(c3cccc(C)c3C)CC2)cc1,0.8,1.1,19,27,0.7
COc1ccc(CNC(=O)c2cnn3c(C(F)F)cc(C)nc23)cc1OC,0.4,1.3,57*,5,0.9
Cc1cc(C)nc(NC(=NCc2ccc3c(c2)OCO3)NC(=O)Nc2ccccc2)n1,1.1,0.9,-13,0,1
CCCCn1nnnc1SCC(=O)Nc1ccc(F)cc1,0,0.7,97*,71*,0.3
Cc1ccc2cc(CN(Cc3ccc4c(c3)OCO4)Cc3nnnn3Cc3ccco3)c(=O)[nH]c2c1,0.2,1.6,80*,84*,0.2
Oc1ccccc1-c1nc(N2CCN(Cc3ccccc3)CC2)c2ccccc2n1,0.3,1.2,65*,74*,0.3
CCCSc1nc(N2CCOCC2)c2c(c1C#N)CC(C)(C)SC2,0.7,1.3,35,66*,0.3
O=C(NCc1ccccc1)c1csc2c1CCCCC2,0.6,0.9,35,-304,4*
Cc1ccc(N(C(=O)c2csnn2)C(C(=O)NC(C)(C)C)c2cccs2)cc1 (centres undefined),0.2,1.1,77*,6,0.9
COc1ccc(NC(=O)CSc2nc(C)c3c(c2C#N)CCCC3)cc1,0.8,0.9,20,21,0.8
CCOC(=O)c1ccc(NC(=O)Oc2ccccc2)cc1,0.8,0.9,20,10,0.9
CC(=O)c1cccc(NC(=O)CCS(=O)(=O)c2cccc3nsnc23)c1,0.5,1.1,50,35,0.7
